Source: PubChem BioAssay AID2405 (Southern Research Specialized Biocontainment Screening …, 2010)

Assay: anti-RSV activity of probe candidates, cell-based (AID 2405)
Conditions: RSV cytopathic effect inhibition, HEp-2 cells, stronger effect = higher value; at 100 µM unless noted; call rule not given here

Maximum inhibition, inactive:
COc1ccc(-c2csc(NC(=O)c3ccc(Cl)cc3)n2)cc1 0.97% [at 25 µM], O=C(CSc1nc2cccc(I)c2c(=O)n1-c1ccccc1)Nc1ccc2c(c1)CCC2 5.17%, Cc1cc(OC(=O)c2c(F)cccc2F)n(Cc2ccccc2)n1 0.49% [at 3.13 µM], COc1ccc(Cn2nc(C)cc2OC(=O)c2c(F)ccc(C)c2F)cc1 1.16% [at 50 µM], c1ccc2c(c1)CN1CCCC1=N2 1.32% [at 6.25 µM], O=C(CSc1nc2ccccc2c(=O)n1-c1ccc(F)cc1)Nc1ccc2c(c1)OCCO2 15% [at 50 µM], CN(C)CCCNC(=S)N1CCN(c2nc(-c3ccccc3)cs2)CC1 5.31% [at 25 µM], COc1ccc(-c2csc(N(CCCN(C)C)C(=O)c3ccccc3Cl)n2)cc1 0.91% [at 6.25 µM], CC1CCCC(C)N1CCCNC(=O)c1cc2c(s1)-c1ccccc1OC2 (stereo not drawn) 0.79% [at 0.78 µM], Brc1ccc2c(c1)CN1CCCC1=N2 25.2% [at 50 µM], OC1c2cc(Br)ccc2N=C2CCCCCN21 (stereo not drawn) 1.05%, O=C(CSc1nc2ccccc2c(=O)n1-c1ccc(Cl)c(Cl)c1)Nc1ccc2c(c1)CCC2 5.37%, COc1cccc2c(=O)n(-c3ccccc3)c(SCC(=O)Nc3ccc4c(c3)CCC4)nc12 21.8%, CCCCN(C(=O)c1ccccc1Cl)c1nc(-c2ccc(OC)cc2)cs1 5.05% [at 25 µM], CCOC(=O)C1(Cc2ccccc2C(F)(F)F)CCN(C2CCN(C(C)C)CC2)CC1 0.09% [at 0.2 µM], Oc1ccccc1C(Nc1nccs1)c1ccc2cccnc2c1O (stereo not drawn) 4.97% [at 12.5 µM], O=C(CSc1nc2ccccc2c(=O)n1-c1ccccc1)Nc1ccc2c(c1)CCC2 18.8% [at 12.5 µM], Cc1cccc2c(=O)n3c(nc12)CCC3 1.55% [at 0.2 µM], CC1CCCN(CCCNC(=O)c2cc3c(s2)-c2ccccc2OC3)C1 (stereo not drawn) 3.5% [at 25 µM], OC1c2cc(Cl)cc(Cl)c2N=C2CCCN21 (stereo not drawn) 4.35%, COc1ccc(Cn2nc(C)cc2OC(=O)c2ccccc2)cc1 0.91% [at 25 µM], Cc1cccc2c1-c1sc(C(=O)NCCCN3CCC(C)CC3)cc1CO2 0.67% [at 0.2 µM], O=C(CSc1nc2ccccc2c(=O)n1-c1ccc(F)cc1)Nc1cccc2ccccc12 16.6%, O=[N+]([O-])c1ccc2c(c1)C(O)N1CCCC1=N2 (stereo not drawn) 2.6% [at 12.5 µM], COc1ccc(-c2csc(NC(=O)c3cccc(Cl)c3)n2)cc1 1.49% [at 25 µM], Cc1ccc2nc3n(c(=O)c2c1)CCC3 2%, OC1c2cc(Br)ccc2N=C2CCCN21 (stereo not drawn) 13.5%, CCCN(C(=O)c1ccccc1Cl)c1nc(-c2ccc(OC)cc2)cs1 14.1% [at 50 µM]
